Bioassay records as filed in PubChem BioAssay.
TLR9-MyD88 inh: inhibitors of TLR9-MyD88 association in cells, primary screen, cell-based, CHO, BLA complementation, fluorescence; CCF4 FRET ratio; 340,000 tested, 0.21% active; inhibition, % at 4.98 µM; Toll-like receptor 9 (Homo sapiens) + Myeloid differentiation primary response protein …;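 active = inhibition above the mean over all tested compounds plus 3 SD, cut at about 21% in these data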;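 note: 0% = DMSO only wells and 100% = clavulanate BLA inhibitor control wells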
TLR4-MyD88 BLA: inhibitors of TLR4-MyD88 association in cells, primary screen, cell-based, HeLa CL3-4, BLA complementation, FRET ratio; Toll-like receptor 4 (Homo sapiens) + Myeloid differentiation primary response protein …; HeLa CL3-4 TLR4/MyD88 BLA complementation; inhibition, % at 8.4 µM; 200,000 tested, 0.18% active; AID 861, 2007; in the data active = inhibition above about 25%;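 note: 0% = vehicle and 100% = reference inhibitor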
IDE inh: human IDE inhibitors in live cells, primary screen, fluorescence polarization, HEK cells, FAbetaB substrate. FAbetaB cleavage. inhibition, % at 5.59 µM. 320,000 tested, 0.41% active;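 active = percent inhibition above the average of all tested compounds plus 3 SD, set per screening campaign, cut at about 16% in these data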;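 note: IDE supplied by intact live HEK cells; FP after avidin binding of uncleaved biotin substrate so inhibition keeps polarization high; 0% = DMSO wells and 100% = 60 µM reference IDE inhibitor Ii1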
NOD2-RIPK2 inh: NOD2-RIPK2 binding disruptors in cells, primary screen, fluorescence, CHO cells, BLA complementation | Receptor-interacting serine/threonine-protein kinase 2 (Homo sapiens), O43353 | CCF4 ratio | inhibition, % at 4.98 µM | 360,000 tested, 0.38% active; in the data active = inhibition above about 21%;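 note: 0% = vehicle only and 100% = reference blocker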
IDE act: human IDE activators in live cells, primary screen, fluorescence polarization, HEK cells, FAbeta-B substrate. activation, % at 5.96 µM. Insulin-degrading enzyme (Homo sapiens), P14735. 340,000 tested, 0.073% active. FAbeta-B cleavage; 0% vehicle, 100% cell-free pure enzyme wells;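 active = activation above the mean of all tested compounds plus 3 SD, set per screening campaign, cut at about 17% in these data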
NOD2 RIPK2 conf: NOD2-RIPK2 binding disruptors, retest, confirmation, fluorescence, CHO cells, BLA complementation, triplicate. shares compounds with NOD2-RIPK2 inh. CCF4 FRET. inhibition, % at 4.98 µM. 1,200 tested, 70% active;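 active = mean inhibition across replicates above a set limit taken from the earlier primary screen, cut at about 21% in these data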;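 note: 0% = DMSO-only wells and the high end = clavulanate BLA-blocked wells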
BLA counter: NOD2-RIPK2 counterscreen BLA reporter activity; shares compounds with NOD2-RIPK2 inh; CHO BLA reporter, CCF4 FRET ratio; inhibition, % at 4.98 µM; 1,200 tested, 57% active; AID 624371;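 active = mean inhibition above the low-control mean inhibition plus three low-control SD, cut at about 11% in these data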;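 note: 0% = DMSO only wells and 100% = clavulanate high control wells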
* hit, by the source's call; nt = no result shown. Shown are actives, neighbours in structure and some others; about 0.87% of the full set was active somewhere.

SMILES | TLR9-MyD88 inh | TLR4-MyD88 BLA | IDE inh | NOD2-RIPK2 inh | IDE act | NOD2 RIPK2 conf | BLA counter
CCOC(=O)c1sc2nc(-c3ccccc3)ccc2c1N | 12 | 15 | 2 | 23* | -3 | 48* | 59*
Fc1ccc(C2=CC(c3ccco3)n3ncnc3N2)cc1 (configuration not stated) | 35* | -6 | 1 | 36* | -5 | 3 | 12*
O=c1oc2cc(O)ccc2cc1-c1ccccc1 | 8 | nt | -2 | 23* | 5 | 28* | 40*
CC1=CC(c2ccccc2)n2ncnc2N1 (configuration not stated) | 3 | nt | 5 | 4 | 3 | nt | nt
O=C(COC(=O)c1ccc(F)cc1F)Nc1cccc(S(=O)(=O)N2CCOCC2)c1 | -2 | nt | nt | -10 | 3 | nt | nt
Fc1cccc(Nc2c3c(nc4ccccc24)CCC3)c1 | -7 | nt | -3 | 22* | 3 | 5 | -1
COc1cc(/C=C/[N+](=O)[O-])ccc1OC(=O)/C=C/c1ccc(F)cc1 | 1 | nt | 5 | 38* | 2 | 56* | -2
CC(=O)Nc1ccc2sn(-c3ccccc3)c(=O)c2c1 | 5 | nt | nt | 30* | nt | 22* | -4
O=c1oc2ccccc2cc1-c1ccc(O)cc1O | -6 | -7 | -3 | -17 | -3 | nt | nt
COCCNc1ncnc2c1ncn2[C@H]1CN(Cc2ccncc2)C[C@@H](CO)O1 | nt | nt | nt | -8 | nt | nt | nt
O=C1/C(=C\c2ccccc2)CN(C(=O)CCN2CCCCC2)C/C1=C/c1ccccc1 | 12 | nt | nt | 36* | -1 | 55* | 1
Cc1cccc(OCC(=O)N(C)c2c(N)n(Cc3ccccc3)c(=O)[nH]c2=O)c1C | -4 | nt | 1 | -3 | 3 | nt | nt
Nc1c(-c2ccc(C(F)(F)F)cc2)nc2ncccn12 | nt | nt | nt | -4 | nt | nt | nt
CCc1ccc2c(c1)C1(NN=C(c3ccc(C)cc3)S1)C(=O)N2 (configuration not stated) | 19 | 12 | 14 | 25* | -14 | 5 | 7
COc1ccc(C(C(=O)NC(C)(C)C)n2c(=O)c(-c3cc4ccccc4[nH]3)nc3ccccc32)cc1 (configuration not stated) | nt | nt | nt | 41* | nt | 40* | 64*
Cn1c[n+](C)cc1-c1ccc(/C(N)=N/O)cc1 | 6 | -1 | 0 | 4 | 4 | nt | nt
Cc1ccc(-c2cn3nc(-c4ccccc4)c(-c4ccccc4)nc3n2)cc1 | nt | nt | 4 | 13 | nt | nt | nt
CC(C)NC(=O)N(C)C[C@@H]1OCc2cnnn2CCCC(=O)N([C@H](C)CO)C[C@@H]1C | 4 | nt | nt | -8 | nt | nt | nt
COc1ccc(C(C(=O)NCc2ccccc2)n2c(=O)c(-c3cc4ccccc4[nH]3)nc3ccccc32)cc1 (configuration not stated) | nt | nt | nt | 44* | nt | 40* | 64*
O=P(CCCCCCCCCP(=O)(c1ccccc1)c1ccccc1)(c1ccccc1)c1ccccc1 | 3 | 0 | 5 | 22* | -2 | 16 | 3
COc1ccc(/C=N/NC(=O)c2ccc(NC(C)=O)cc2)cc1COc1ccc(F)cc1F | 30* | nt | 3 | 25* | 1 | 6 | 8
c1ccc(OCCNc2ccn3nc(-c4ccco4)cc3n2)cc1 | nt | nt | nt | -4 | nt | nt | nt
COc1ccc(Cl)cc1NC(=O)Cc1c(F)cccc1Cl | 3 | -25 | 2 | 22* | -5 | 3 | 1
